Results filed as inconclusive are left out. For part of these data: Results with a measured potency or affinity are listed apart. Activity calls are given as the source filed them.
Experiments:
[1] = Ebola virus entry assay, reporter ratio channel; AC50: Channel type: primary unless noted; outcome: Channel type: primary unless noted
[2] = Ebola virus entry assay, blue channel (ratio component)
[3] = Ebola virus entry cell assay, ratio channel
[4] = Immunotoxin (HA22) sensitization/mitigation study. Vehicle arm (PBS) (AID 1159510; call rule not given here)
[5] = Immunotoxin (SS1P) sensitization/mitigation study. Vehicle arm (DMEM) (AID 1159513; call rule not given here)
[6] = High-throughput drug toxicity screening in the BPDCN cell line Gen2.2 (AID 1224824; call rule not given here;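 also: cells exposed to compounds for 48 h before reading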); details: Gen2.2 BPDCN cells; at 45.8 µM (top of the series) unless noted
How it was run: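 Seed 500 exponentially growing Gen2.2 cells/well; add compounds by pin tool; incubate 48 h, 37 °C, 5% CO2; add CellTiter-Glo, 15 min RT; read luminescence. % activity vs DMSO (100%) and bortezomib (0%).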

[7] = High-throughput drug toxicity screening in the BPDCN cell line Cal-1 (AID 1224825; call rule not given here); details: Cal-1 BPDCN cell viability, qHTS; at 45.8 µM (top of the series) unless noted
How it was run: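 Cal-1 cells, 500 per well in phenol-red-free RPMI with 10% FBS, exposed to compounds for 48 hours at 37C, 5% CO2. Viability read by CellTiter-Glo luminescence; percent activity normalized to DMSO (100%) and 9.2 uM bortezomib final (0%).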

[8] = qHTS assay for measurement of the activity of small molecule inhibitors on Zika virus induced Caspase-3 activity in human iPSC derived neural progenitor cells (hNPCs) (AID 1224857); also: % of control where 0% means no effect; nearly all actives have a fitted effect of over 65% in size
How it was run: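 Percent inhibition of virus-induced caspase-3/7 luminescence (Caspase-Glo), scaled between uninfected cells and Zika-infected cells. hNPCs received compound 1 hr before ZIKV at 2 FFU/cell, with 6 hours infection at 37 C.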

[9] = qHTS assay for measurement of the activity of small molecule inhibitors on Zika virus induced Caspase-3 activity in human astrocytoma cells (AID 1224859);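 also: plate controls were ZIKV-infected untreated cells for no effect and uninfected cells for full effect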
How it was run: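 Luminescent caspase-3/7 read-out (30 min reagent, room temperature) in human SNB-19 cells infected 6 h with ZIKV (2 FFU/cell) after 1 h compound pre-incubation; Data were normalised to uninfected and infected wells.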

[10] = qHTS Screen of the MIPE 4.0 Collection Against Ewings Sarcoma (TC32) (AID 1259256);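 also: 100% = DMSO-treated cells and 0% = medium-only wells without cells; nearly all actives have a fitted effect of over 45% in size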
How it was run: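 Viability screen: 48 h incubation at 37C, 95% humidity, 5% CO2 with serially titrated compound, followed by CellTiter-Glo readout.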

[11] = qHTS assay to identify small molecule inhibitors of chordoma cells - UCH-1 (AID 1259355); also: % is scaled to controls: 0 for no effect and ±100 for the full control effect; nearly all actives have a fitted effect of over 55% in size
How it was run: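 Cells (800/well) were seeded and left overnight at 37 C, 5% CO2, then treated with drugs at 15 concentrations plus a combination mix of auranofin, camptothecin, doxorubicin, rubitecan and topotecan. Viability after 48hr was read by CellTiter-Glo luminescence.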

[12] = qHTS assay to identify small molecule inhibitors of chordoma cells - UCH-2 (AID 1259356); also: % is scaled to controls: 0 for no effect and ±100 for the full control effect
[13] = P-glycoprotein substrates identified in KB-3-1 adenocarcinoma cell line, qHTS therapeutic library screen (AID 1346986); details: KB-3-1 parental cells viability, CellTiter-Glo, 72 h; at 44.5 µM (top of the series) unless noted; also: nearly all actives have a fitted effect of over 60% in size
How it was run: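 Compounds were tested in dose-response against KB-3-1 and KB-8-5-11 cells at 37 degree C for 72 h, and viability was measured by luminescence. AC50 values came from curve fitting with class-based activity calls.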

CC[C@H]1OC(=O)[C@H](C)[C@@H](O[C@H]2C[C@@](C)(OC)[C@@H](O)[C@H](C)O2)C(C)[C@@H](O[C@@H]2O[C@H](C)C[C@H](N(C)C)[C@@H]2O)[C@](C)(OC)C[C@@H](C)C(=O)[C@H](C)[C@@H](O)[C@]1(C)O (stereo partly drawn)
inactive: outcome [1] inactive [Channel type: confirmation] | outcome [2]
active: AC50 [3] 7.94 µM

Nc1ncn([C@H]2C[C@H](O)[C@@H](CO)O2)c(=O)n1
inactive: outcome [1] | outcome [2] | outcome [3]

CCc1cc(C(N)=S)ccn1
inactive: outcome [1] | outcome [2] | outcome [3]

CCCc1nn(C)c2c(=O)[nH]c(-c3cc(S(=O)(=O)N4CCN(C)CC4)ccc3OCC)nc12
inactive: outcome [1] | outcome [2] | Potency [4] | Potency [5]

NC(=O)c1cnccn1
inactive: outcome [1] | outcome [2] | outcome [3]

C[C@]12CCC(=O)C=C1CC[C@@H]1[C@H]3CC[C@](C)(O)[C@@]3(C)CC[C@@H]12
93.9% [at 92.2 µM]: viability (% of control) [7]
95.2% [at 92.2 µM]: cell viability, % of control (lower = more cytotoxic) [6]
inactive: outcome [1] | outcome [2] | outcome [8] | outcome [9]

Clc1ccc2nsnc2c1NC1=NCCN1
inactive: outcome [1] | outcome [2] | outcome [3]

NS(=O)(=O)c1cc2c(cc1C(F)(F)F)NC(Cc1ccccc1)NS2(=O)=O (stereo not drawn)
inactive: outcome [1] | outcome [2] | outcome [3]

C[N+]1(C)[C@@H]2CC(OC(=O)[C@H](CO)c3ccccc3)C[C@H]1[C@@H]1O[C@@H]12 (stereo partly drawn)
inactive: outcome [1] | outcome [2] | outcome [8]

NS(=O)(=O)c1cc(C2(O)NC(=O)c3ccccc32)ccc1Cl (stereo not drawn)
inactive: outcome [1] | outcome [2] | outcome [3]

CN(C)CCOc1ccc(/C(=C(/CCCl)c2ccccc2)c2ccccc2)cc1
active: AC50 [3] 3.55 µM
inactive: outcome [1] inactive [Channel type: confirmation] | outcome [2]

CO[C@H]1C[C@@H]2CC[C@@H](C)[C@@](O)(O2)C(=O)C(=O)N2CCCC[C@@H]2C(=O)O[C@H]([C@@H](C)C[C@@H]2CC[C@H](O)[C@H](OC)C2)CC(=O)[C@H](C)C=C(C)[C@@H](O)[C@@H](OC)C(=O)[C@H](C)C[C@H](C)C=CC=CC=C1C
inactive: outcome [1] inactive [Channel type: confirmation] | outcome [2] | outcome [3]

O=C(O)CCCc1ccc(N(CCCl)CCCl)cc1
84.6%: cell viability, % of control (lower = more cytotoxic) [6]
inactive: outcome [1] | outcome [2] | outcome [3] | outcome [8] | outcome [9] | Potency [10] | outcome [11] | outcome [12] | outcome [13]
11.8%: viability (% of control) [7]

S=P(N1CC1)(N1CC1)N1CC1
inactive: outcome [1] | outcome [2] | outcome [3]

Cc1nnc(SCC2=C(C(=O)O)N3C(=O)[C@@H](NC(=O)Cn4cnnn4)[C@H]3SC2)s1
inactive: outcome [1] | outcome [2] | outcome [3]

CCC1(CC)C(=O)C=CNC1=O
inactive: outcome [1] | outcome [2] | outcome [8] | outcome [9] | outcome [11] | outcome [12]

O=[N+]([O-])O[C@H]1CO[C@H]2[C@@H]1OC[C@H]2O[N+](=O)[O-]
inactive: outcome [1] | outcome [2] | outcome [8] | outcome [9] | outcome [11] | outcome [12]

O=c1oc2ccccc2c(O)c1Cc1c(O)c2ccccc2oc1=O
inactive: outcome [1] | outcome [2] | outcome [8] | outcome [9] | outcome [11] | outcome [12]

Clc1cccc(SC2CCNCC2)n1
inactive: outcome [1] | outcome [2] | outcome [8] | outcome [9] | outcome [11] | outcome [12]

CC(C)c1c(CN(C)C(C)Cc2ccccc2)n(C)n(-c2ccccc2)c1=O (stereo not drawn)
inactive: outcome [1] | outcome [2] | outcome [8] | outcome [9] | outcome [11] | outcome [12]

C=C(C)[C@H]1CN[C@H](C(=O)O)[C@H]1CC(=O)O
inactive: outcome [1] | outcome [2] | outcome [8] | outcome [9] | outcome [11] | outcome [12]

c1ccc2c(c1)sc1ccccc12
inactive: outcome [1] | outcome [2] | outcome [8] | outcome [9] | outcome [11] | outcome [12]

Nc1ccccc1C(=O)O
inactive: outcome [1] | outcome [2] | outcome [8] | outcome [9] | outcome [11] | outcome [12]

CC(C)(C)NCC(O)c1ccccc1Cl (stereo not drawn)
inactive: outcome [1] | outcome [2] | outcome [8] | outcome [9] | activity, negative = inhibition [11] 11.9% [at 9.21 µM] | outcome [12]

CCOC(=O)CC(SP(=S)(OC)OC)C(=O)OCC (stereo not drawn)
inactive: outcome [1] | outcome [2] | outcome [8] | outcome [9] | outcome [11] | outcome [12]

O=c1[nH]oc2c1CCNC2
inactive: outcome [1] | outcome [2] | outcome [8] | outcome [9] | outcome [11] | outcome [12]

From PubChem BioAssay (NCATS)
